SMILES strings stand for the structures. Results filed as inconclusive are left out. Activity calls are given as the source filed them. The call rests on the fitted dose curve; in most records, active means well fitted activation curve with a large enough effect; inconclusive means small, poorly fitted or top-dose-only effect; inactive means no such curve, though single readings can be large or run the other way.

16 molecules from PubChem BioAssay AID492948 (National Center for Advancing Translational Sciences (NCATS), 2010) can be followed below.

This test in a line: qHTS Assay for Agonists of the Relaxin Receptor RXFP1: V1B Hit Validation.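 Further: counter-screen in HEK293 cells expressing V1B rather than RXFP1 for selectivity; nearly all actives have a fitted effect of over 65% in size.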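 On activation: cAMP accumulation with PDE4 inhibitor Ro 20-1724 present during compound exposure.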 Conditions: HEK293 V1B cells, cAMP TR-FRET, 30 min; series mostly up to 115 µM. An outline of the steps: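 TR-FRET cAMP readout (ex 320, em 615/665 nm) after 30 min RT lysis with d2-cAMP/cryptate antibody. Before that: HEK293 cells, compounds 30 min 37C, Ro 20174 present. Hill-fit EC50s.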
Potency means the concentration at half of the fitted maximal effect.

Take `CCC(Sc1ccc2nnc(-c3cccnc3)n2n1)C(=O)O` (stereo unspecified): the Potency was 17.3 µM (active). Next, `Cn1c(N)c(C(=O)CSc2nnc(NC3CCCCC3)s2)c(=O)n(C)c1=O`: “inactive”. Next, `CC1(C)O[C@@H]2[C@H](O1)[C@@H](COS(=O)(=O)O)O[C@H]2n1cnc2c(N)ncnc21`: 3.88 µM (active); `Cc1cc2nc3ccc(=[N+](C)C)cc-3sc2cc1N`: “inactive”; `CCc1cc2cc3c(cc2nc1SCC(=O)Nc1nccs1)OCO3`: 19.4 µM (active). Consider `O=C(Nc1ccccc1C(=O)O)c1ccc(NC(=O)C2CC2)cc1`, for which the Potency result was “inactive”. For `COC(=O)c1nc2ccc(N3CCOCC3)cc2c(C)c1C(=O)OC` the value was 34.6 µM (active); for `O=C(Nc1ccccc1C(=O)NCCc1ccccc1)c1ccco1`, “inactive”; for `CCCC(=O)Nc1ncnc2c1ncn2[C@@H]1O[C@@H]2OP(=O)(O)OC[C@H]2[C@H]1OC(=O)CCC`, 0.868 µM (active).

Consider `NCCNC(=O)Cc1ccc(NC(=O)Cc2ccc(Nc3ncnc4c3ncn4[C@@H]3O[C@H](CO)[C@@H](O)[C@H]3O)cc2)cc1`, for which the Potency is 2.75 µM (active). Next, `CN(Cc1ccccc1)C(=O)c1ccccc1NC(=O)c1ccco1`: “inactive”; `CCc1nnc(NC(=O)CSc2nc(C)nc3c2c(=O)n(C)c(=O)n3C)s1`: 9.74 µM (active). As to `O=C(O)c1cc(-c2ccc(Br)s2)nc2ccccc12`, the Potency is 3.46 µM (active).

For the molecule `CCOc1ccc2cc(C#N)c(SCC(=O)NC(C)CC)nc2c1` (stereo unspecified), the Potency was 5.48 µM (active). Next, `Cc1cc(C)c(C(=O)CSc2n[nH]c(=O)n2C2CC2)cc1C`: “inactive”; `O=C(O)CCSc1ccc2ccccc2n1`: 6.15 µM (active).
